An excerpt weighted towards active compounds, which were near 19% of everything screened.
Cycloheximide cs: affects cycloheximide protein synthesis inhibition readout, counter-screen. AID 2314. actives 12% (n = 300,000). max response, %. cell reporter, cycloheximide protein synthesis inhibition counterscreen; in the data active = max response mostly above about 13%, no sharp cut-off; inactive = mostly below about 14%; also: read at 38.3 µM for the half of the compounds with a filed dose
Marburg entry inh: Marburg virus entry inhibition. Marburg virus pseudotyped entry inhibition, cell reporter. AID 540276. actives 1.8% (n = 300,000). Potency, µM (titrated, usually from 37.8 µM), usual class: inhibitors; calls by dose curve; tested in HEK293 cells
Shiga toxin inh: Shiga toxin inhibition; Vero cells, Shiga toxin protein synthesis inhibition reporter; inhibition, % at 38.7 µM; actives 9.2% (n = 290,000); in the data active = inhibition mostly above about 28%, no sharp cut-off; inactive = mostly below about 43%
Lassa entry inh: Lassa virus entry inhibition; Lassa virus pseudotype entry inhibition, cell reporter; Potency, µM (titrated, usually from 37.9 µM), hits mostly inhibitors; actives 1.2% (n = 300,000); AID 540256; calls by dose curve; tested in HEK293 cells; also: nearly all actives have a fitted effect of over 50% in size
Pf growth 96h: P. falciparum growth inhibition at 96 hours. P. falciparum luciferase reporter growth, 96 h. Potency, µM (series often up to 28.7 µM), actives largely listed as inhibitors. actives 6.9% (n = 320,000). AID 504834
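Infected RBCs, 2% Hct / 0.05% parasitemia final; luciferase-reporter P. falciparum; cpd 96 h, 37 C, 5% CO2; luciferase detection reagent; luminescence.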
Pf growth 48h: P. falciparum growth inhibition at 48 hours (one generation) | P. falciparum luciferase growth in erythrocytes, 48 h | Potency, µM (titrated, usually from 28.7 µM), actives largely listed as inhibitors | actives 5.9% (n = 310,000)
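Here the parasites carry a stable luciferase gene and grow inside erythrocytes in Albumax-based RPMI medium with compound for one erythrocytic cycle. Activity is scored as loss of luminescent signal.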
A number is an active result; n = inactive; u = inconclusive; x = no result given; + = active, no number; [ ] = remark or other dose. Unless noted, calls follow the shape of the dose curve; as a rule, active = well fitted inhibition curve with a large enough effect; inconclusive = small, poorly fitted or top-dose-only effect, or another doubt; inactive = no such curve, though single readings can be large or run the other way.

SMILES	Cycloheximide cs	Marburg entry inh	Shiga toxin inh	Lassa entry inh	Pf growth 96h	Pf growth 48h
COc1ccccc1-c1nnc(SCC(=O)N2CCCCC2)o1	23	n	n	u	u	n
Cc1c(OCC(=O)NCCCN2CCCC2=O)ccc2c3c(c(=O)oc12)CCC3	n	x	n	x	u	n
CCOc1ccc(CC2NCCc3cc(OCC)c(OCC)cc32)cc1OCC (stereo not drawn)	n	x	n	x	u	11.7µM
Cc1noc(NS(=O)(=O)c2ccc(N/C=C/C(=O)c3cccnc3)cc2)c1C	16	n	43	n	n	n
O=C(O)C1=C[C@@H](C2CC2)C[C@@H](OCc2ccc(CO)cc2)O1	n	x	n	x	n	n
CSc1ccccc1NC(=O)CN(C)C(=O)CCc1c[nH]c2ccccc12	n	u	n	n	n	n
CCN1C(=O)S/C(=C/c2ccsc2)C1=O	n	n	n	n	x	n
CCN(CC)CCn1c(=S)[nH]c2cc3c(cc2c1=O)OCO3	n	u	n	n	10µM	n
Cc1ccc(-n2c(Cn3nc(C(F)(F)F)cc3C)n[nH]c2=S)cc1	n	n	n	n	x	n
Cc1ccc(S(=O)(=O)C(C)C(=O)NCCS(=O)(=O)c2ccc(Cl)cc2)cc1 (stereo not drawn)	n	n	n	n	n	n
CCCn1c(N)nc2ccccc21	n	n	n	n	u	x
O=C(Oc1cccc2c(O)cccc12)c1ccco1	x	u	x	n	x	x
CCN1C(=O)N/C(=C/c2cc(C)n(Cc3ccccc3)c2C)C1=O	26.6	u	36.7	u	u	u
O=C(O)[C@H](Cc1ccccc1)N1C(=O)c2ccncc2C1=O	n	n	n	n	n	n
O=C(CSc1nc2ccccc2n1CC(=O)N1CCCC1)Nc1ccc2c(c1)OCO2	n	n	n	n	n	n
CC(=O)C1=C(C)OC(N)=C(C#N)C1c1cc2cc(C)c(C)cc2nc1Cl (stereo not drawn)	31	n	+	n	n	n
O=C(O)c1ccc2[nH]cc(CCCCN3CC=C(c4ccccc4)CC3)c2c1	x	x	x	x	n	n
COc1ccc(-c2nc3scc(-c4ccccc4)n3n2)cc1	n	n	n	n	x	n
O=C(Nc1cc(C(F)(F)F)ccc1Cl)C(NCc1ccccc1)c1ccccc1 (stereo not drawn)	n	n	n	n	9.3µM	10µM
O=C(NC(=S)Nc1ccc2cn[nH]c2c1)c1ccccc1	40.9	n	78.7	n	n	n
CCOC(=O)c1c(NC(=O)Nc2cccc(Cl)c2)sc(C)c1C	n	n	n	n	x	u
CCCOC(=O)CCn1c(=S)oc2ccccc21	39	n	76	u	n	n
CSc1nc(=NC(C)=O)ss1	32.6	n	68.4	n	5.22µM	n
CCN(CC(=O)Nc1c(C(=O)OC)[nH]c2ccc(Cl)cc12)c1ccc2c(c1)OCO2	n	u	n	12.6µM	u	13.1µM
C=C(C)CNC(=S)Nc1nc2c(cc1C(=O)OCC)CCCC2	n	n	+	n	n	n
SMILES	Cycloheximide cs	Marburg entry inh	Shiga toxin inh	Lassa entry inh	Pf growth 96h	Pf growth 48h
CCOC(=O)c1c(C)oc2c1c(C(c1cccnc1)N1CCOCC1)c(O)c1ccccc12 (stereo not drawn)	49.4	n	123.1	n	n	n
Cc1ccc(-n2c(C)cc(C(=O)CSc3nncs3)c2C)cc1	45.4	u	105.1	u	n	n
C[C@@H]1C[C@H]2[C@@H]3C[C@H](F)C4=CC(=O)C=C[C@]4(C)[C@@]3(Cl)[C@@H](O)C[C@]2(C)[C@H]1C(=O)COC(=O)C(C)(C)C	x	x	x	x	n	1µM
O=C(/C=C/c1ccccc1[N+](=O)[O-])c1ccccc1Br	14.1	u	47.1	u	n	u
O=C(Nc1ccc(N2CCOCC2)cc1)C1CCN(S(=O)(=O)Cc2ccccc2)CC1	n	n	n	n	n	n
COC(=O)c1sccc1NC(=O)c1ccnn1C	n	x	n	x	n	n
CCOCCCNC(=O)c1ccccc1NC(=O)C1=C(C)OCCS1	n	x	n	x	n	n
Cc1ccc(S(=O)(=O)N(C)CC(=O)Nc2ccc3c(c2)OCO3)cc1	n	u	n	n	n	n
Cc1cc(C)cc(OCCn2nnc3ccccc32)c1	47	x	58	x	u	n
CC1CCN(c2c(NCC3CCC(C(=O)NCCC4=CCCCC4)CC3)c(=O)c2=O)CC1 (stereo not drawn)	n	n	n	n	u	7.38µM
CCCCn1nnc(N(C(=O)c2cccs2)C(=O)c2cccs2)n1	37	x	86	x	n	n
CC(C)(C)CC(=O)Nc1cccc2c1CCCC2	n	n	n	n	n	x
CCN1CCN(c2c(S(=O)(=O)c3ccc(C)c(C)c3)cnc3ccc(F)cc23)CC1	n	u	n	x	2.33µM	u
Cc1ccc(S(=O)(=O)N2CCN(C(=O)c3cc(S(=O)(=O)N(C)C)ccc3N3CCCC3)CC2)c(C)c1	x	u	x	n	5.2µM	2.9µM
CCOc1ccc2nc(SCc3ccccc3C#N)sc2c1	71	u	174	u	n	n
O=C1NN(C(=O)Nc2ccc(Br)cc2)C(c2ccccc2)C1c1ccccc1 (stereo not drawn)	n	x	53.8	x	x	x
O=[N+]([O-])c1cnc(Sc2ccncn2)s1	n	x	n	x	n	n
Cc1ccsc1C(=O)NC(C)c1ccccc1 (stereo not drawn)	n	n	n	n	n	n
NC(=O)C1CCN(C(=S)NCCc2ccccc2)CC1	17.7	n	n	u	n	n
Cc1nc(NC(=O)Nc2ccc(Cl)cc2)sc1C	27	n	41	n	u	n
COc1cc(NC(=O)Cn2cc(C(=O)c3ccc(F)cc3)c(=O)c3ccc(C)nc32)cc(OC)c1	x	x	x	n	x	x
COc1ccc(CCC(=O)Nc2ccc(C)c([N+](=O)[O-])c2)cc1	n	n	n	n	n	n
COc1ccccc1N=c1oc2c(OC)cccc2cc1C(=O)NCc1ccco1	48	u	115	u	u	n
Nc1nc(Cl)cc(Sc2ccc(F)cc2)n1	n	n	n	n	n	u
CC1([N+](=O)[O-])COP(=O)(Nc2ccc(Cl)cc2)OC1 (stereo not drawn)	x	n	x	u	x	x
SMILES	Cycloheximide cs	Marburg entry inh	Shiga toxin inh	Lassa entry inh	Pf growth 96h	Pf growth 48h
CCOc1ccc(-c2nnc(-c3ccncc3)o2)cc1	50	n	n	n	2.9µM	n
COc1ccc(C[C@H]2CN3C(=NC[C@@H]3Cc3ccccc3)N2C[C@H](C)NC(=O)CCC2CCCCC2)cc1	n	x	n	x	2.6µM	1.7µM
COCCN(C(=O)c1csnn1)C(C(=O)NC1CCCCC1)c1ccccc1 (stereo not drawn)	n	n	n	n	n	n
O=C(O)CSc1nnc(-c2ccncc2)n1Cc1ccccc1	n	n	n	n	n	x
CC1CC(C(F)(F)C(F)(F)F)n2nc(C(=O)O)cc2N1 (stereo not drawn)	n	n	n	n	u	n
COCc1cc(C)nc(SCC(=O)Nc2ccccc2N2CCOCC2)c1C#N	n	n	n	u	u	u
CCOC(=O)c1sc(NC(=S)NC(=O)c2ccccc2)c(C(=O)OCC)c1C	n	n	n	n	n	n
CCN(CCCNC(=O)c1cc(Nc2ccccc2OC)nc2ccccc12)c1cccc(C)c1	x	n	x	n	x	x

From PubChem
